PubChem BioAssay (EPA / NIEHS)
Records with an inconclusive call do not appear. The source made the active and inactive calls. Rule for the calls, unless noted: active = hit-call score of the fitted dose curve at least 0.9, where 1 is the maximum; inactive = score below 0.9.

Columns and labels:
[1] = biological target: Bile acid receptor (Homo sapiens) (UniProt Q96RI1); experiment: ATG_FXR_TRANS: Attagene TRANS-FACTORIAL HepG2 Assay for Farnesoid X Receptor (FXR) (AID 2282979; active = hit-call score of the fitted dose curve at least 0.9, where 1 is the maximum;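 note: hits raise reporter mRNA above DMSO so AC50 marks FXR activation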); conditions: HepG2 Attagene TRANS FXR-GAL4 reporter transcription
Bile acid receptor (Homo sapiens), sequence (Q96RI1 whole entry, looked up, the tested form may be a part): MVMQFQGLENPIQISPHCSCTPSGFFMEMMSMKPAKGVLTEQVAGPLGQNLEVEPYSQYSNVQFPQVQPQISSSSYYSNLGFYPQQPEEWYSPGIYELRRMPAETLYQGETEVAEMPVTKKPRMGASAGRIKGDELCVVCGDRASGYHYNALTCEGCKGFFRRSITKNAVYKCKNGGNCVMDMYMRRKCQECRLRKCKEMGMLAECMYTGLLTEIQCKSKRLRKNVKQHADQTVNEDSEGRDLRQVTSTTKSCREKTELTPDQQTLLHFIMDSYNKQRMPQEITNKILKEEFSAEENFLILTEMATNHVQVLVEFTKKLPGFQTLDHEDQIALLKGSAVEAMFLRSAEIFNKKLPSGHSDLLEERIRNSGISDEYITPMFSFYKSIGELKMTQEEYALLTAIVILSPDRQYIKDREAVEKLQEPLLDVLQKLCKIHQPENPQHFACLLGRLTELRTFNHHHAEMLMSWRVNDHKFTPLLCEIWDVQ
How it was run: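 Reporter transcripts from transfected HepG2 cells were measured 24 h after dosing, using RT-PCR with capillary electrophoresis of 6-FAM-labelled fragments. The read-out reflects activity of exogenous FXR-Gal4 chimera on GAL4-UAS units, with induction relative to DMSO.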

[2] = biological target: Oxysterols receptor LXR-beta (Homo sapiens) (UniProt P55055); experiment: ATG_LXRb_TRANS: Attagene TRANS-FACTORIAL HepG2 Assay for human Liver X Receptor beta (LXRb) (AID 2282981; active = hit-call score of the fitted dose curve at least 0.9, where 1 is the maximum); conditions: HepG2 Attagene TRANS GAL4-LXRb reporter, mRNA
Oxysterols receptor LXR-beta (Homo sapiens), sequence (P55055 whole entry, looked up, the tested form may be a part): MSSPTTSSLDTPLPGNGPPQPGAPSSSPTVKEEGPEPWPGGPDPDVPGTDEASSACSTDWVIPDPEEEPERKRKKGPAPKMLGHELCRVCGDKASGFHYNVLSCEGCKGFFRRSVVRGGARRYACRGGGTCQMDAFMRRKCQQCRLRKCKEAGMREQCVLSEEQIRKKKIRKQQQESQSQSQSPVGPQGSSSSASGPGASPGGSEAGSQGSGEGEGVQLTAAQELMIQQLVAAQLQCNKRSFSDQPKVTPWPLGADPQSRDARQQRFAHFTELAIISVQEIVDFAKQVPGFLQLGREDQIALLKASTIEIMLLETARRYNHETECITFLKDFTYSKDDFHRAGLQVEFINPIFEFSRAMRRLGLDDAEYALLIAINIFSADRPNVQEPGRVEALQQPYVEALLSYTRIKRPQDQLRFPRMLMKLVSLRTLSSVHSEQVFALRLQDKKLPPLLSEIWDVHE
How it was run: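 Readout: fluorescent reporter mRNA fragments resolved by capillary electrophoresis after RT-PCR. System: transiently transfected human HepG2, exogenous LXRb-Gal4 chimera driving GAL4-UAS reporter, 24 h dosing. Activity fitted upward against DMSO baseline.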

[3] = biological target: Hepatocyte nuclear factor 4-alpha (Homo sapiens) (UniProt P41235); experiment: ATG_HNF4a_TRANS: Attagene TRANS-FACTORIAL HepG2 Assay for human Hepatocyte Nuclear Factor 4 alpha (HNF4a) (AID 2282982; active = hit-call score of the fitted dose curve at least 0.9, where 1 is the maximum); conditions: HepG2 HNF4a transactivation reporter, mRNA readout
Hepatocyte nuclear factor 4-alpha (Homo sapiens), sequence (P41235 whole entry, looked up): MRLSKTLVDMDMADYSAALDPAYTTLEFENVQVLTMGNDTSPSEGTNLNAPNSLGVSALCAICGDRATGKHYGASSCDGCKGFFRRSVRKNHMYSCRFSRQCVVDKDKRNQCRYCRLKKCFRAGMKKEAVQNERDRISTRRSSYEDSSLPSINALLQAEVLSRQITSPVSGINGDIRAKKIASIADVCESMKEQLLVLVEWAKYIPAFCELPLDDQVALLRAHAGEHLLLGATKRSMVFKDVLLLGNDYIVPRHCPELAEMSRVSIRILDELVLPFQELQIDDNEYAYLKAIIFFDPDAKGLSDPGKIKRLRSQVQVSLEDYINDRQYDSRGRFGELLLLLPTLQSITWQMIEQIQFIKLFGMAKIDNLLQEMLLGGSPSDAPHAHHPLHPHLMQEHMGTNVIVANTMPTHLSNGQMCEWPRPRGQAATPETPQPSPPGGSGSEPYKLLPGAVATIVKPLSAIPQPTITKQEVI
How it was run: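 Transient MRTU transfection of HepG2, 24 h dosing. Readout: reporter mRNA via RT-PCR + capillary electrophoresis, fluorescence; activity fit upward relative to DMSO control.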

[4] = ATG_M_32_TRANS: Attagene TRANS-FACTORIAL HepG2 Assay for M32 Transcription Factor (Internal Marker) (AID 2282984; active = hit-call score of the fitted dose curve at least 0.9, where 1 is the maximum;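 note: transcript level of a background control reporter unit measured by RT-PCR and capillary electrophoresis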); conditions: HepG2 Attagene TRANS M32 internal marker reporter
How it was run: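 Read-out: fluorescent reporter cDNA fragments resolved by capillary electrophoresis after RT-PCR of total RNA. Transfected HepG2 cells were exposed to chemical for 24 h. Activity scored in the positive direction relative to DMSO.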

[5] = biological target: Transcriptional activator Myb (Homo sapiens) (UniProt P10242); experiment: ATG_Myb_CIS: Attagene CIS-FACTORIAL HepG2 Assay for human Myeloblastosis (Myb) Proto-Oncogene Transcription Factor (AID 2282986); conditions: HepG2 Attagene CIS-FACTORIAL Myb reporter transcription; actives raise or lower the signal
Transcriptional activator Myb (Homo sapiens), sequence (P10242 whole entry, looked up): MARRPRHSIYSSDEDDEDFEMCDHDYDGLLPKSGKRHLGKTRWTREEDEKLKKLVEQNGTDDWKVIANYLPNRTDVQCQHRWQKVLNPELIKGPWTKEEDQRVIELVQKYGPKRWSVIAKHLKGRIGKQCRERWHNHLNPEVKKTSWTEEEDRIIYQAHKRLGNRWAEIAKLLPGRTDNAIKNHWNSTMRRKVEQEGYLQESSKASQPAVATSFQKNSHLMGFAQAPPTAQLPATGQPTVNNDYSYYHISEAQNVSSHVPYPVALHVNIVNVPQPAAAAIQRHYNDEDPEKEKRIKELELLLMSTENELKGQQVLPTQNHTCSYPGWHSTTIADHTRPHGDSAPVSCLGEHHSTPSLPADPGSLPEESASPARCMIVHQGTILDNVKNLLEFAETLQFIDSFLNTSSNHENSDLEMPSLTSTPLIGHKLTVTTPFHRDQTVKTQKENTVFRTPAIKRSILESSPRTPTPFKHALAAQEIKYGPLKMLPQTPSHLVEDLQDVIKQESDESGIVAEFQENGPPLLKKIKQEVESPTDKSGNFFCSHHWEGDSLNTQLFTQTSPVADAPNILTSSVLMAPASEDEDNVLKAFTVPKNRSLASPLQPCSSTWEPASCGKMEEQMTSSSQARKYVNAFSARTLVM
How it was run: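 HepG2 cells were transiently transfected with cis-regulated multiple reporter transcription units reflecting endogenous Myb activity, then exposed to compound for 24 hours. Reporter mRNA was measured by RT-PCR with capillary electrophoresis; bidirectional fitting versus DMSO baseline.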

[6] = biological target: Nuclear respiratory factor 1 (Homo sapiens) (UniProt Q16656); experiment: ATG_NRF1_CIS: Attagene CIS-FACTORIAL HepG2 Assay for human Nuclear Respiratory Factor 1 (NRF1) Orphan Gene (AID 2282987); conditions: HepG2 NRF1 cis-element reporter, Attagene multiplex; actives raise or lower the signal
Nuclear respiratory factor 1 (Homo sapiens), sequence (Q16656 whole entry, looked up): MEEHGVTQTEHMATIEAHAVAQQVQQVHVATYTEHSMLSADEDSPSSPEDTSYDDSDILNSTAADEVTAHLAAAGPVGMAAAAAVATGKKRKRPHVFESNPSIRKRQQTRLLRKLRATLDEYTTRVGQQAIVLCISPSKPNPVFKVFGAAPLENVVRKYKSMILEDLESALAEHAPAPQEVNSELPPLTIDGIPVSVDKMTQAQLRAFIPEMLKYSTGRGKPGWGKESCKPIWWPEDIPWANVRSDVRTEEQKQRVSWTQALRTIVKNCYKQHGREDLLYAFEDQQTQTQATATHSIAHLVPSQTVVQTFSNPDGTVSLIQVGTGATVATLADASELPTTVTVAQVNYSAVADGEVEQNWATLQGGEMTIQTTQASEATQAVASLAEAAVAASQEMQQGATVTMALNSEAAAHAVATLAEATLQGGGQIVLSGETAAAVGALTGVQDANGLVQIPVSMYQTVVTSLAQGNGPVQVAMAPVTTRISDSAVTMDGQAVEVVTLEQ
How it was run: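 HepG2 cells transiently transfected with multiple reporter transcription units under cis-regulatory promoter control, so endogenous transcription-factor activity is read. After 24 h compound exposure, reporter mRNA quantified by RT-PCR, fluorescent labelling, HpaI digestion and capillary electrophoresis; bidirectional fitting versus DMSO.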

[7] = ATG_NFI_CIS: Attagene CIS-FACTORIAL HepG2 Assay for human Nuclear Factor I (NFI) (AID 2282989); conditions: HepG2 cis-regulatory reporter, NFI response element transcription; actives raise or lower the signal
How it was run: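 After transient transfection of HepG2 with cis-promoter reporter constructs and 24 h dosing, RNA is reverse-transcribed, amplified, 6-FAM end-labelled and HpaI-digested before capillary analysis. Bidirectional curve fitting against DMSO.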

[8] = biological target: Myc proto-oncogene protein (Homo sapiens) (UniProt P01106); experiment: ATG_Myc_CIS: Attagene CIS-FACTORIAL HepG2 Assay for human Myelocytomatosis (Myc) Proto-Oncogene Transcription Factor (AID 2282990); conditions: HepG2, Attagene cis-reporter transcription factor activity; actives raise or lower the signal
Myc proto-oncogene protein (Homo sapiens), sequence (P01106 whole entry, looked up): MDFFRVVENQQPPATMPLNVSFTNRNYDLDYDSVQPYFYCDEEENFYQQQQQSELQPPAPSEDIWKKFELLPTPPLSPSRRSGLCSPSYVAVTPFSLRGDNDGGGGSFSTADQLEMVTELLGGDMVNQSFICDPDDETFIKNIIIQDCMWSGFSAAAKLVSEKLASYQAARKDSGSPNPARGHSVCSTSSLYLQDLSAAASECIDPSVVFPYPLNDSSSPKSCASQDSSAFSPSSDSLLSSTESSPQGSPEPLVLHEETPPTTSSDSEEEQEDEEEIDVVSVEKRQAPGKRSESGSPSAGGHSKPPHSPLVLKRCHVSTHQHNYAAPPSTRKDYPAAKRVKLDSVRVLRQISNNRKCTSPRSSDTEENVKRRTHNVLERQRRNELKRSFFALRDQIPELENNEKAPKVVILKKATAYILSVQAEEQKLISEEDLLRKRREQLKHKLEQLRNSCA
How it was run: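 Transiently transfected HepG2 cells bearing cis-promoter reporter units for endogenous transcription factors; 24 h exposure. Reporter mRNA measured by RT-PCR, 6-FAM primer extension, HpaI cut and capillary electrophoresis; bidirectional fit relative to DMSO.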

[9] = ATG_NF_kB_CIS: Attagene CIS-FACTORIAL HepG2 Assay for human Nuclear Factor Kappa B (NF-kB) (AID 2282991); conditions: HepG2 Attagene cis-factorial NF-kB reporter mRNA; actives raise or lower the signal
How it was run: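 HepG2 cells transiently transfected with multiplexed cis-element reporter units measuring endogenous transcription factor activity; reporter mRNA read 24 h after dosing by RT-PCR, fluorescent labelling, HpaI digestion and capillary electrophoresis. Bidirectional fit against DMSO baseline.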

[10] = ATG_NRF2_ARE_CIS: Attagene CIS-FACTORIAL HepG2 Assay for human Nuclear Factor Erythroid 2 Related Factor 2 (NFR2) response to Antioxidant Response Elements (ARE) (AID 2282992); conditions: HepG2 Attagene ARE/NRF2 reporter, transcription factor activity; actives raise or lower the signal
How it was run: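 Readout: reporter mRNA quantified by RT-PCR plus FAM-labelled primer extension, HpaI digestion and capillary electrophoresis, 24 h after dosing transfected HepG2 cells. Gain or loss of signal is fitted bidirectionally against DMSO baseline.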

[11] = ATG_Oct_MLP_CIS: Attagene CIS-FACTORIAL HepG2 Assay for human Octamer-Binding Transcription Factor (Oct) (AID 2282993); conditions: HepG2 Attagene cis-factorial Oct reporter, mRNA; actives raise or lower the signal
How it was run: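 Cells of the HepG2 line express promoter-controlled reporter sequences whose mRNA levels, after 24 h treatment, are measured by RT-PCR and capillary electrophoresis. Increases and decreases are scored relative to DMSO.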

[12] = BSK_3C_TissueFactor: BioMAP Diversity Plus: 3C Assay for Tissue Factor Biomarker Activity (AID 2282997); conditions: BioMAP 3C HUVEC, tissue factor biomarker readout; actives raise or lower the signal
How it was run: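 Tissue factor on primary human umbilical vein endothelium was read by ELISA 24 h after dosing, gain or loss relative to DMSO. Cytotoxicity ran alongside via SRB (0.1%, TCA-fixed, 560 nm).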

[13] = BSK_3C_uPAR: BioMAP Diversity Plus: 3C Assay for Urokinase-type plasminogen activator receptor (uPAR) Biomarker Activity (AID 2282998); conditions: BioMAP 3C HUVEC, uPAR biomarker ELISA; actives raise or lower the signal
How it was run: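 Endothelial primary cells of human umbilical vein origin received test chemical; 24 h later uPAR was assayed by ELISA. Fitting was bidirectional, DMSO as negative control.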

[14] = BSK_3C_VCAM1: BioMAP Diversity Plus: 3C Assay for Vascular cell adhesion molecule 1 (VCAM1) Biomarker Activity (AID 2282999); conditions: BioMAP 3C HUVEC, VCAM1 ELISA, cytokine-stimulated; actives raise or lower the signal
How it was run: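 HUVEC primary cells, 24 h compound exposure; VCAM-1 by ELISA; gain/loss of signal fitted bidirectionally vs DMSO baseline.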

[15] = BSK_4H_Eotaxin3: BioMAP Diversity Plus: 4H Assay for Eotaxin 3 Biomarker Activity (AID 2283000); conditions: primary human endothelial cells (HUVEC); actives raise or lower the signal
How it was run: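 Human umbilical vein endothelial cells (BSK_4H system) dosed with test chemical; Eotaxin-3 (CCL26) measured by ELISA 24 h after dosing. Bidirectional curve fitting relative to DMSO negative control as baseline.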

[16] = biological target: human Peroxisome Proliferator-activated Receptor alpha (PPARa), PPARA (gene 5465) (UniProt Q07869); experiment: ATG_PPARa_TRANS: Attagene TRANS-FACTORIAL HepG2 Assay for human Peroxisome Proliferator-activated Receptor alpha (PPARa) (AID 2283001; active = hit-call score of the fitted dose curve at least 0.9, where 1 is the maximum)
human Peroxisome Proliferator-activated Receptor alpha (PPARa), PPARA (gene 5465), sequence (Q07869 whole entry, looked up, the tested form may be a part): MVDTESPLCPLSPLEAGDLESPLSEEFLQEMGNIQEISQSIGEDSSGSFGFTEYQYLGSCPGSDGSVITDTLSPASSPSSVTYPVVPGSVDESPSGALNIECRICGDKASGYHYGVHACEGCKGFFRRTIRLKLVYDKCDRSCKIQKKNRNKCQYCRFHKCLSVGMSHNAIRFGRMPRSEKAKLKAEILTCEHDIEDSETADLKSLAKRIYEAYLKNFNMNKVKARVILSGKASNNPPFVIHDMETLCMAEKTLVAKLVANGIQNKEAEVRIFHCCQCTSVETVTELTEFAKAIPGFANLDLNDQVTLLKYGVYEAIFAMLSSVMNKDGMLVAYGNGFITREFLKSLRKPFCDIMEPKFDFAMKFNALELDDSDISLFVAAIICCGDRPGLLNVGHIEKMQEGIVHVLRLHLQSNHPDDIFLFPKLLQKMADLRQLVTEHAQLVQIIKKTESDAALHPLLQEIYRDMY
How it was run: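 Transient HepG2 transfection, GAL4-UAS reporters, NR-Gal4 chimeras; 24 h compound exposure. Readout: reporter transcripts by RT-PCR, 6-FAM primer extension, HpaI digest, capillary electrophoresis. Positive direction vs DMSO baseline.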

[17] = biological target: Nuclear receptor subfamily 4 group A member 2 (Homo sapiens) (UniProt P43354); experiment: ATG_NURR1_TRANS: Attagene TRANS-FACTORIAL HepG2 Assay for human Nuclear Receptor Related Protein 1 (NURR1) (AID 2282985; active = hit-call score of the fitted dose curve at least 0.9, where 1 is the maximum); conditions: HepG2 Attagene TRANS reporter, mRNA readout
Nuclear receptor subfamily 4 group A member 2 (Homo sapiens), sequence (P43354 whole entry, looked up, the tested form may be a part): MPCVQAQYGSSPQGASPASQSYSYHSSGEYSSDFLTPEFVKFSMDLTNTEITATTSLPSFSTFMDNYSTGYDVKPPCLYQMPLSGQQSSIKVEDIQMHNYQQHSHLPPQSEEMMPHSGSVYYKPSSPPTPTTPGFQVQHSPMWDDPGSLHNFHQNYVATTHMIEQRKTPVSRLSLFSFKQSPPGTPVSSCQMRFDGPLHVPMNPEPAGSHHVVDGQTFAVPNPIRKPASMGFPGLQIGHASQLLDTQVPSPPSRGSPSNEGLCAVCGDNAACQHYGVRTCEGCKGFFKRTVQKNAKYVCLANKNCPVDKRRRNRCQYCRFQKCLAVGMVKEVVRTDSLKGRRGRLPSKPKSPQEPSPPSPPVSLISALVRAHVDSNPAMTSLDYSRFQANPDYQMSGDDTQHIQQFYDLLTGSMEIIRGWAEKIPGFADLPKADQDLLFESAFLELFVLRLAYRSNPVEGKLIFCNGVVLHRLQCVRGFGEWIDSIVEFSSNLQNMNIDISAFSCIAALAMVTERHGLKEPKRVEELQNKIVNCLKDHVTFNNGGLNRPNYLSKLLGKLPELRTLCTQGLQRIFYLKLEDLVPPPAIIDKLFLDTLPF
How it was run: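 Read-out: reporter mRNA induction by RT-PCR plus capillary electrophoresis with fluorescence detection, after 24 h dosing of transfected HepG2 cells. Exogenous NR-Gal4 chimera activity drives GAL4-UAS reporter; activity fitted upward versus DMSO.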

[18] = biological target: Glucocorticoid receptor (Homo sapiens) (UniProt P04150); experiment: ATG_GR_TRANS: Attagene TRANS-FACTORIAL HepG2 Assay for human Glucocorticoid Receptor (GR) (AID 2282978; active = hit-call score of the fitted dose curve at least 0.9, where 1 is the maximum;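 note: activators score as hits since higher reporter transcript over DMSO is fitted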); conditions: HepG2 Attagene TRANS GR reporter, mRNA transcription
Glucocorticoid receptor (Homo sapiens), sequence (P04150 whole entry, looked up, the tested form may be a part): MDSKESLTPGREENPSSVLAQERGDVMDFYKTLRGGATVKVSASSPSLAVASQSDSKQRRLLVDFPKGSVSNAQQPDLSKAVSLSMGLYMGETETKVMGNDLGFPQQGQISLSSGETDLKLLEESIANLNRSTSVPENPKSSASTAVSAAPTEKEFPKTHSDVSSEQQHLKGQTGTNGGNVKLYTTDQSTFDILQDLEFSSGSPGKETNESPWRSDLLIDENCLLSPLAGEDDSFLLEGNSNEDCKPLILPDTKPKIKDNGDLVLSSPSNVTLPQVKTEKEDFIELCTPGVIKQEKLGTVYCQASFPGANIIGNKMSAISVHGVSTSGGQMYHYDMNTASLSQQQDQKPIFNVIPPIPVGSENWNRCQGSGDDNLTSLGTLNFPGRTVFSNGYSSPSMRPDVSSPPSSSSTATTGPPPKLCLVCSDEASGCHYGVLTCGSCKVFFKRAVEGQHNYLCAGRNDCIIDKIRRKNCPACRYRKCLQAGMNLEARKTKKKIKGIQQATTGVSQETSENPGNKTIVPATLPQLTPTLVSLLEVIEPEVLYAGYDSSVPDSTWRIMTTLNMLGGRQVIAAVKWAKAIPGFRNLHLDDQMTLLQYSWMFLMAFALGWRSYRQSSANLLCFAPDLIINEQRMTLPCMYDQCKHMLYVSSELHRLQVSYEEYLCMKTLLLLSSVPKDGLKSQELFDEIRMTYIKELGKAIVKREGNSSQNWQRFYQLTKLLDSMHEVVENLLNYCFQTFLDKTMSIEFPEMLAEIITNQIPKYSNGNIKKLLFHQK
How it was run: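 HepG2 cells transiently transfected with multiplexed reporter units in which chimeric NR-GAL4 proteins drive GAL4-UAS reporters; 24 h compound exposure. Reporter mRNA measured by RT-PCR, 6-FAM labelling, HpaI digestion and capillary electrophoresis; gain-of-signal fitted versus DMSO.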

[19] = ATG_M_06_TRANS: Attagene TRANS-FACTORIAL HepG2 Assay for M06 Transcription Factor (Internal Marker) (AID 2282983; active = hit-call score of the fitted dose curve at least 0.9, where 1 is the maximum;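 note: reporter transcript level by RT-PCR then capillary electrophoresis fluorescence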); conditions: HepG2 Attagene TRANS M06 internal marker reporter
How it was run: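 Background-control reporter readout: after 24 h chemical exposure of transiently transfected HepG2 (GAL4-UAS reporter units), mRNA quantified by RT-PCR with fluorescent labeling and capillary electrophoresis. Gain-of-signal fitting against DMSO baseline.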

[20] = biological target: Cellular tumor antigen p53 (Homo sapiens) (UniProt P04637); experiment: ATG_p53_CIS: Attagene CIS-FACTORIAL HepG2 Assay for human p53 Transcription Factor (AID 2282994); conditions: HepG2 p53 cis-element reporter, Attagene mRNA; actives raise or lower the signal
How it was run: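 Read-out: reporter mRNA by RT-PCR plus capillary electrophoresis with fluorescence detection. Human HepG2 liver cells carried transfected multi-reporter cis-element constructs, dosed 24 h. Gain or loss of signal fitted bidirectionally against DMSO control.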

Measured: AC50

CC(C)COC(=O)CCCCC(=O)OCC(C)C
not listed: [17] | [18] | [19] | [20]
inactive: all other assays above

CSc1ccc(Oc2ccc(S(N)(=O)=O)cc2CN(C)C)cc1C
active: [11] 33 µM
not listed: [3] | [10] | [16] | [18] | [19] | [20]
inactive: all other assays above

C#CC(O)C(CC)CCCC (stereo not drawn)
active: [9] 67.2 µM | [10] 53.3 µM
not listed: [1] | [2] | [3] | [16] | [19] | [20]
inactive: all other assays above

CCCCOC(=O)CCCCC(=O)OCCCC
active: [18] 155 µM
not listed: [1] | [2] | [20]
inactive: all other assays above

O=C1CCCCC1
not listed: [1] | [2] | [10] | [20]
inactive: all other assays above

CCCCCCCCCC[N+](C)(C)[O-]
not listed: [1] | [3] | [9] | [10] | [16] | [17] | [19]
inactive: all other assays above

O=C1O[C@H]([C@H](O)CO)C(O)=C1O
not listed: [1] | [2] | [3] | [9] | [10] | [16] | [19]
inactive: all other assays above

S=c1[nH]c2ccccc2s1
active: [10] 54.9 µM | [11] 100 µM
not listed: [1] | [2] | [4] | [9] | [17]
inactive: all other assays above

O=C(O)c1cccnc1
not listed: [2] | [3] | [10] | [18] | [20]
inactive: all other assays above

CCOCCOCCO
not listed: [1] | [2] | [3] | [10] | [17] | [19]
inactive: all other assays above

Cc1ccc(-c2cc(C(F)(F)F)nn2-c2ccc(S(N)(=O)=O)cc2)cc1
active: [12] 31.7 µM | [13] 24.6 µM | [14] 33.9 µM | [15] 31 µM
inactive: [18] | [19] | [17] | [5] | [6] | [7] | [8] | [9] | [11]

CC1(C)C(=O)NC(=O)N1CO
not listed: [1] | [2] | [4] | [10] | [16] | [19]
inactive: all other assays above

CCc1cc(C2=C(C(=O)O)N(c3ccccc3C(F)(F)F)S(=O)(=O)c3ccccc32)cc2c1OCO2
active: [10] 66.8 µM | [11] 61 µM | [13] 33.7 µM
not listed: [1] | [2] | [3] | [9] | [16] | [17]
inactive: all other assays above

CC(=O)O
not listed: [1] | [2] | [3] | [9] | [18] | [20]
inactive: all other assays above

CCCCCCCC(=O)OC
not listed: [1] | [3] | [10] | [18]
inactive: all other assays above

CCC(C)N(C)C(=O)c1cc2ccccc2c(-c2ccccc2Cl)n1 (stereo not drawn)
active: [6] 63 µM | [11] 37 µM | [20] 27.3 µM
not listed: [1] | [2] | [3] | [10] | [16] | [18] | [19]
inactive: all other assays above

O=C1OC(c2ccc(O)cc2)(c2ccc(O)cc2)c2ccccc21
active: [7] 22.8 µM | [8] 180 µM | [9] 176 µM | [10] 177 µM | [11] 26.2 µM | [13] 14.6 µM | [14] 29.7 µM
inactive: [5] | [6] | [20] | [12] | [15]
